The sample as a whole holds a higher share of hits than the screen did.
KDM5B inh – inhibitors of human KDM5B histone demethylase; Potency, µM (series often up to 57.7 µM), usual class: inhibitors; KDM5B demethylase, FDH-coupled NADH fluorescence (FDH is formaldehyde dehydrogenase); 220,000 compounds, 2.6% hits; AID 1347165; Q9UGL1; active = well fitted inhibition curve with a large enough effect; also: 0% is about no effect; nearly all actives have a fitted effect of over 70% in size
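Compound dilutions met 200 nM (final) KDM5BΔAP for 10 min at room temperature before substrate addition. The substrate mix held 12.5 µM H3K4me3 with cofactors 25 µM α-ketoglutarate and 50 µM Fe²⁺. NADH signal gain over 30 min defined activity.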
* hit, by the source's call; i = inactive. Potency is read from the fitted curve at half-maximal effect.

SMILES	KDM5B inh
COc1ncc(-c2ccc3ncn(C4CC4)c(=O)c3n2)cn1	32µM*
COCCN1CC2(CCC1=O)CCN(C(=O)c1c(C)cccc1C)CC2	i
O=C(CCNc1c(-c2cccc(F)c2)nc2cnccn12)N1CCCC1	28µM*
COc1ccc(-c2nn(-c3ccccc3)cc2CN2CCN(C)C(C)C2)c(F)c1 (stereo not given)	i
COc1ccc(C(=O)O)cc1S(=O)(=O)Nc1cc(Cl)ccc1Cl	i
COc1ccc(C(=O)NCCn2ccn3nc(-c4cccc(OC)c4)cc3c2=O)cc1	22µM*
CCCN1CCN(C2=NC(Cc3ccccc3)C(=O)N2c2ccccc2OC)CC1 (stereo not given)	i
CCOC(=O)C1=C(C)N=C2SC=C(CC(=O)N3CCCC3)N2C1c1cc(OC)cc(OC)c1 (stereo not given)	i
Cc1cnc(C(=O)N[C@@H]2CCC[C@@H]2C(=O)NCc2c(C)n[nH]c2C)cn1	i
CCCCCCc1ccc(C(=O)Cn2cnc3c2c(=O)n(C)c(=O)n3C)cc1	i
CCOc1ccc(NC(=O)C2CC(=O)NC(Nc3ccc(OCC)cc3)=N2)cc1 (stereo not given)	i
COc1ccc(-c2ncc3c(n2)OCCN(C)C3=O)cc1OC	28µM*
CC(Nc1ccc(-c2ccccc2)cc1)C(=O)Nc1ccc(Cl)cn1 (stereo not given)	i
Cc1noc2c(N3CCOCC3)cc(-c3cccnc3)nc12	i
O=c1cc(O)c2sc3nc(C45CC6CC(CC(C6)C4)C5)cc(C(F)(F)F)c3c2[nH]1	i
Cc1[nH]c2ccccc2c1SCCNC(=O)c1ccccc1F	i
C=CCNS(=O)(=O)c1ccc(C(=O)O)cc1	i
O=C(Cn1c(=O)oc2ccccc21)N1CCC2(CC1)NCCc1c2[nH]c2ccccc12	i
COc1ccc(CNC(=O)c2cnn(-c3ccc(F)cc3)c2-n2cccc2)cc1	i
Cc1cn2nc(C(=O)NCC(C)C)cc2c(N2CCCC2)n1	28µM*
COCCN1C(=O)c2ccccc2C(C(=O)Nc2cc(C)ccn2)C12CCCCC2 (stereo not given)	i
COc1cccc(CC(=O)NCc2nnc3c(-c4nc(C)no4)cccn23)c1	18µM*
CN1Cc2cccn2CC1CNC(=O)c1nn(C)c2ccccc12 (stereo not given)	16µM*
CN1c2cccnc2CN(C2CCCCC2)CC[C@H]1CO	i
C[C@H]1[C@@H]2[C@@H](O)C([C@H](C)C(=O)N(C)Cc3cccnc3)CC[C@@]2(C)CC[C@@H]1NC(=O)C1CCCCC1 (stereo not given in full)	i
SMILES	KDM5B inh
CC(C)(C)c1ccnc(N[C@H]2CO[C@H]3[C@@H]2OC[C@@H]3NC(=O)NCc2ccccc2)n1	i
O=C(/C=C/c1cccc(C(F)(F)F)c1)c1ccc(N2CCCC2=O)cc1	i
Cc1cccc(-c2ocnc2C(=O)Nc2ccc(C)c(C)c2)c1	i
COc1ccc(-c2noc([C@@H]3CCCN3C(=O)Cc3ccccc3OC)n2)cc1	i
Cc1ccc(/C=C/C(=O)OC(C)C(=O)c2ccc3c(c2)CCC3)cc1 (stereo not given)	i
CN(C)C(=O)c1cc(-c2ccccc2S(C)(=O)=O)c2cccn2n1	i
COc1ccc(S(=O)(=O)N2CCC(n3cnnc3-c3ccccc3)CC2)cc1	i
O=C(CC1CCCCC1)NCc1nnc2c(-c3nc(C4CC4)no3)cccn12	16µM*
O=C(c1cccc(Br)c1)N1CCN(c2cc(-c3ccc(Cl)cc3)[nH]n2)CC1	i
CCn1nc(C)c(-c2cc(C(=O)NCC3Cn4cccc4C(=O)N3C)no2)c1C (stereo not given)	i
CC(C)NC(=O)N[C@H]1C[C@H]2C(=O)NC[C@@H](CCC(=O)N3CCN(c4ccccn4)CC3)N2C1	25µM*
CC(=O)Oc1c(-c2ccc(NC(=O)C3CC3)cc2)c(-c2ccc3c(c2)OCO3)nn1-c1cccc(C)c1	35µM*
COc1cc(C(=O)NCc2c(C)nn(Cc3ccccc3)c2C)cc(Cl)c1OC	i
CCN(CC(=O)Nc1c(F)cccc1F)C(=O)CCNS(=O)(=O)c1ccc(F)c(F)c1	i
Cc1ccc(OCn2ccc(C(=O)NCc3cnn(C)c3)n2)c(C)c1	i
Cn1nnnc1C1CCCN(C(=O)NC2CCCCC2)C1 (stereo not given)	i
CCc1ccc(C(=O)N2CCC(n3cnnc3-c3ccccc3)CC2)cc1	i
COc1ccccc1N1CCN(C(=O)CNC(=O)c2ccc(Cl)cc2Cl)CC1	i
Clc1ccc(-c2ccc(CNc3ncn[nH]3)o2)cc1	i
C=CCn1c(SCc2nc3ccccc3o2)nnc1-c1ccc(Cl)cc1	i
O=C1COc2ccc(-c3ccccc3)nc2CN1CCOc1ccccc1	i
CNC(=O)c1cnn2ncccc12	32µM*
Clc1cccc(-c2nn3c(-c4ccc5ccccc5n4)nnc3s2)c1	i
COc1ccc(CN2CC3(CCN(C(=O)Nc4ccc(OC)c(F)c4)CC3)C2=O)cc1	i
CC(=O)N1Cc2ccccc2OC2(CCN(C(=O)c3ccc4[nH]ccc4c3)CC2)C1	i
SMILES	KDM5B inh
CC(C)Cc1cc(CNc2nccc(-c3cc(C(=O)O)ccn3)n2)no1	32µM*
CCCCNC(=S)N/N=C/C=C(/C)CCC=C(C)C	i
c1cncc(Nc2cc3c(cn2)CN(Cc2cccs2)CCN3)c1	i
N#CC1CCN(C(=O)C2CCc3nnc(-c4ccc(Cl)cc4Cl)n32)CC1 (stereo not given)	i
CC(C)C(NC(=O)c1ccccc1)c1nnc(SCC(=O)c2ccc(F)cc2)n1C (stereo not given)	i
NCc1cccc(-c2cccc(C(F)(F)F)c2)c1	i
CC(C)(C)C1CCC(C(=O)NN)CC1 (stereo not given)	i
CS(=O)(=O)Nc1ccc(C2(C(=O)NCCN3CCCCC3)CCCCC2)cc1	i
CC(C)CN1CCC(N2CC(Oc3cccc(C(=O)N4CCCC4)c3)C2)CC1	i
COc1ccc(C2(C(=O)N3CCN(c4ncccn4)CC3)CCOCC2)cc1	i
COc1cc(O)ccc1CN1CCCC(COc2ccccc2C(=O)N2CCOCC2)C1 (stereo not given)	i
O=C(c1ccc(F)c(C(F)(F)F)c1)N1CC2CCC1C2 (stereo not given)	i
CCOc1ccc2c(n1)CCN(C(=O)Nc1ccccc1C)C2	i
C[C@@H]1C(=O)O[C@H]2[C@H]1CC[C@@]1(C)Cc3sc(Nc4ccc(C(=O)O)cc4)nc3[C@@H](C)[C@H]21	35µM*
CC#CC[N+](C)(CC#CC)Cc1ccccc1	i
NC(=O)NNC(=S)NC1CCCCC1	i
COc1ccc(-n2nc3n(c2=O)CCN(C(=O)c2ccc(C(F)(F)F)cc2)C3)cc1	i
COc1cccc(Nc2ccc3c(n2)C(C)(C(=O)NCc2cccs2)CN(C)C3)c1 (stereo not given)	28µM*
CCN(CC(=O)N1CCOCC1)S(=O)(=O)c1ccc(Cl)cc1	i
CCN(CC)CC(=O)N1CCC(C(=O)Nc2ccc(-c3nc4ccccc4o3)cc2)CC1	28µM*
COc1nccnc1NC1CCN(C(=O)NC2CCCC2)CC1	28µM*

High-throughput results from PubChem BioAssay.
